Experimental data as given in PubChem BioAssay (NCATS).
Several values for one entry are separate records, joined by “and”; a condition that tells them apart may be missing. Identical values can stand only once. Inconclusive results are not listed. Activity calls are given as the source filed them. Unless noted, the call rests on the fitted dose curve.

test system: not listed separately; assay: AP1 Signaling Pathway (AID 357; active means well fitted curve in either direction with a large enough effect, not every such curve was filed as active;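 further: ME-180 reporter cells stimulated with EGF at its EC50 level; on the % scale 0 is the no-effect control and ±100 the full control effect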); details: ME-180 (cervical carcinoma) AP-1-bla reporter, EGF-induced, beta-lactamase ratio, 5 h; series mostly up to 17.2 µM; activity change, negative = inhibition: at the top concentration
In short: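 Beta-lactamase reporter under AP-1 response element, ME-180 background. Stimulus: EC50 EGF. Compound exposure 5 h, 37 °C. Detection: CCF4, 2.5 h RT, 460/530 nm. Values: AC50 from titration.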

| Compound | activity change, negative = inhibition | outcome |
| --- | --- | --- |
| CC(C(=O)O)c1ccc(-c2ccccc2)c(F)c1 (configuration not stated) | 3.32% (inactive) |  |
| CC(C)(C)c1ccc(C(O)CCCN2CCC(C(O)(c3ccccc3)c3ccccc3)CC2)cc1 (configuration not stated) | 11% (inactive) |  |
| CC(C)NCC(O)COc1cccc2[nH]ccc12 (configuration not stated) | 7.92% (inactive) |  |
| O=C1C[C@@H](c2ccc(O)cc2)Oc2cc(O)cc(O)c21 | -12.1% (inactive) |  |
| COc1ccc2c3c1OC1C[C@@H](O)C=C[C@@]31CCN(C)C2 (some centres not stated) | 5.59% (inactive) |  |
| CCN(CC)CCNC(=O)c1ccc(N)cc1 |  | inactive |
| NC(N)=Nc1nc(CSCC/C(N)=N/S(N)(=O)=O)cs1 |  | inactive |
| CC(=O)N[C@@H](CS)C(=O)O | 8.13% (inactive) |  |
| Nc1ncnc2c1ncn2[C@@H]1O[C@@H](CO)[C@H](O)[C@H]1O | -10.5% (inactive) |  |

target: Cytochrome P450 1A2 (Homo sapiens) (UniProt P05177); assay: p450-cyp1a2 (AID 410); details: recombinant CYP1A2, luciferin-ME demethylation, luminescence; series mostly up to 57 µM; activity change, negative = inhibition: at the top concentration; further: potency means the concentration at half of the fitted maximal effect;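 on activity change, negative = inhibition: -100% = full effect of reference inhibitor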
In short: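 20nM CYP1A2, 100uM Luciferin-ME (=Km), 100mM KPO4; cpd 10 min RT; +NADPH regen, 60 min RT; stop/detect 20 min; luminescence. Normalized to furafylline 57 uM = full inhibition.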

Chain of Cytochrome P450 1A2 (Homo sapiens) (P05177 whole entry, looked up): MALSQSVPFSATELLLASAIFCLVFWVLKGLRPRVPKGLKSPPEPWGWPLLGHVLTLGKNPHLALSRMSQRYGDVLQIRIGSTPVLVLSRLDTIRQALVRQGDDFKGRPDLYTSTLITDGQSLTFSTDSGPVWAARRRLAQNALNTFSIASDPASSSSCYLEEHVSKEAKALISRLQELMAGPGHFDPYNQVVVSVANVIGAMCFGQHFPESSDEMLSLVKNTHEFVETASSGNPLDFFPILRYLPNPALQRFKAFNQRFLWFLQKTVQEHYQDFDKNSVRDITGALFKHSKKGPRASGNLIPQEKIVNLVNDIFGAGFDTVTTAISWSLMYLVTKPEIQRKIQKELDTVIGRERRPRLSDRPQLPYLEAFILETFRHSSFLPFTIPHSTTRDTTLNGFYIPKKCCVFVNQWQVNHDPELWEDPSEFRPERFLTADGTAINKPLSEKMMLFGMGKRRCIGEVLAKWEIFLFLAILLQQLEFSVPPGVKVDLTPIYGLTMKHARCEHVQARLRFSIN

| Compound | activity change, negative = inhibition | Potency |
| --- | --- | --- |
| CC(C)[C@H](CO)Nc1nc(Nc2ccc(C(=O)O)c(Cl)c2)c2ncn(C(C)C)c2n1 | -16.8% (inactive) |  |
| CS(=O)c1ccc(-c2nc(-c3ccc(F)cc3)c(-c3ccncc3)[nH]2)cc1 (configuration not stated) |  | 631 nM (active) and 3.98 µM (active) |
| COc1ccc(Cc2nccc3cc(OC)c(OC)cc23)cc1OC |  | 25.1 µM (active) and 10 µM (active) and 31.6 µM (active) |
| COc1cccc(-c2cc(=O)c3ccccc3o2)c1N |  | 3.16 µM (active) and 200 nM (active) |
| CC1(C)CCC2=C(O1)c1ccccc1C(=O)C2=O |  | 3.98 µM (active) |
| COc1ccc(-c2coc3cc(O)ccc3c2=O)cc1 |  | 0.631 µM (active) |
| O=c1cc(-c2ccccc2)oc2cc(O)c(O)c(O)c12 |  | 398 nM (active) and 501 nM (active) |
| CCCCCCCCCCCC1=C(O)C(=O)C=C(O)C1=O |  | inactive |
